Rows were chosen to be rich in hits. Some 5.7% of all compounds tested hit in one or more screens of this group.
HP1b binding inh: HTS for Inhibitors of HP1-beta Chromodomain Interactions with Methylated Histone Tails; Chromobox protein homolog 1 (Homo sapiens), P83916; AlphaScreen HP1-beta / biotin-H3K9me3 peptide binding; Potency, µM (titrated, usually from 114 µM), without a hit: at the top dose activity change, negative = inhibition, most hits filed as inhibitors; 0.56% of 390,000 active; AID 540317, 2011; further: potency means the concentration at half of the fitted maximal effect; nearly all actives have a fitted effect of over 70% in size
Target sequence (P83916 whole entry, looked up): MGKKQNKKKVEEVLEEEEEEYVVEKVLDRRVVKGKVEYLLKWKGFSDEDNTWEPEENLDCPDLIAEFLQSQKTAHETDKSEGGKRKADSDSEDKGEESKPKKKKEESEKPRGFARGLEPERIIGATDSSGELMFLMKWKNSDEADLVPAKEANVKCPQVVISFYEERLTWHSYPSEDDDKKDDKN
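AlphaScreen: HP1-beta (50 nM) preformed 30 min with biotin-H3(1-18)K9me3 peptide (50 nM) in PBS pH 7.4, 0.01% Tween-20. Compound added for 30 min at RT, then streptavidin donor/nickel chelate acceptor beads (10 ug/mL) for 30 min.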
JMJD2A Tudor: qHTS Assay for Inhibitors of JMJD2A-Tudor Domain | AID 504339, 2011 | AlphaScreen JMJD2A-Tudor / H3K4me3 peptide binding | Potency, µM (highest dose often 114 µM), inactives show at the highest dose activity change, negative = inhibition, usual class: inhibitors | 4.4% of 390,000 active; further: potency means the concentration at half of the fitted maximal effect; on the % scale 0 is the no-effect control and ±100 the full control effect; nearly all actives have a fitted effect of over 50% in size
BAZ2B inh: qHTS Assay for Inhibitors of BAZ2B; AlphaScreen BAZ2B-H3K14Ac peptide displacement; AID 504333, 2011; Bromodomain adjacent to zinc finger domain protein 2B (Homo sapiens), Q9UIF8; 4.4% of 360,000 active; Potency, µM (titrated, usually from 114 µM), without a hit: at the top dose activity change, negative = inhibition, hits mostly inhibitors; further: potency means the concentration at half of the fitted maximal effect; on the % scale 0 is the no-effect control and ±100 the full control effect; nearly all actives have a fitted effect of over 60% in size
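In this displacement format the biotinylated H3(5-23) peptide acetylated at Lys14 serves as ligand at 50 nM, with BAZ2B at 50 nM in PBS pH 7.4 containing 0.01% Tween-20. Donor and acceptor beads are 10 ug/mL final.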
JMJD2E inh: qHTS Assay for Inhibitors of Human Jumonji Domain Containing 2E (JMJD2E) | 1.6% of 230,000 active | Lysine-specific demethylase 4E (Homo sapiens), B2RXH2 | Potency, µM (titrated, usually from 57.1 µM), without a hit: top-dose activity change, negative = inhibition, most hits filed as inhibitors | JMJD2E catalytic domain, FDH-coupled NADH fluorescence (FDH is formaldehyde dehydrogenase); active means well fitted inhibition curve with a large enough effect, not every such curve was filed as active; inconclusive means small, poorly fitted or top-dose-only effect, or another doubt; inactive means no such curve, though single readings can be large or run the other way;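 further: potency means the concentration at half of the fitted maximal effect; 0% = wells with enzyme and -100% = buffer wells without enzyme; nearly all actives have a fitted effect of over 50% in size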
Target sequence (B2RXH2 1-337 limits assumed): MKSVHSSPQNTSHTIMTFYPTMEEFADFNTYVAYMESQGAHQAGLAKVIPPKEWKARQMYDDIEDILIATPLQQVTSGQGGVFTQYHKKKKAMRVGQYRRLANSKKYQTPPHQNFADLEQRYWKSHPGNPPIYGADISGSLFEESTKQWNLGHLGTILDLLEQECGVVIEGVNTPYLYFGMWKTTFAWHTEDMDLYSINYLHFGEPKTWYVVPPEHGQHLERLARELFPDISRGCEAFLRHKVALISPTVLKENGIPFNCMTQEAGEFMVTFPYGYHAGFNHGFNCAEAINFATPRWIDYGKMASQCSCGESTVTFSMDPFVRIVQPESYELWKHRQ
L3MBTL1 inh: qHTS Assay for the Inhibitors of L3MBTL1; Lethal(3)malignant brain tumor-like protein 1 (Homo sapiens), Q9Y468; AlphaScreen L3MBTL1–H3K9me1 peptide binding; Potency, µM (top dose mostly 57.1 µM), for inactives: at the top dose activity, negative = inhibition, most hits filed as inhibitors; 0.66% of 230,000 active; AID 485360, 2010; further: potency means the concentration at half of the fitted maximal effect; on the % scale 0 is the no-effect control and ±100 the full control effect; nearly all actives have a fitted effect of over 60% in size
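L3MBTL1 50 nM + b-AHA-H3(1-15)K9me1 75 nM, 30 min RT; compound added, 30 min RT; streptavidin donor/Ni-chelate acceptor beads 10 ug/mL each final, 30 min RT dark; AlphaScreen read.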
PI5P4Ka inh: qHTS for Inhibitors of phosphatidylinositol 5-phosphate 4-kinase (PI5P4K). PI5P4Kalpha enzyme, ADP-Glo luminescence, 60 min; stronger effect = lower value. 1.2% of 330,000 active. max response, %. AID 652105, 2013; active means max response of -50% or lower; inconclusive means between -30% and -50%; inactive means -30% or higher; further: value at the top dose of about 77 µM; on the % scale 0 is the no-effect control and ±100 the full control effect
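ADP-Glo luminescence end-point after a 60 min room-temperature kinase reaction. PI5P4Kalpha and substrate in HEPES pH 7.4 buffer with EGTA, 0.1% CHAPS and 5% DMSO; ATP at 5 microM final.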
Numbers without * were called inactive; ? = inconclusive; . = not tested or not shown; [ ] = remark or other dose. Unless noted, the call rests on the fitted dose curve; in most records, active means well fitted inhibition curve with a large enough effect; inconclusive means small, poorly fitted or top-dose-only effect; inactive means no such curve, though single readings can be large or run the other way.

SMILES	HP1b binding inh	JMJD2A Tudor	BAZ2B inh	JMJD2E inh	L3MBTL1 inh	PI5P4Ka inh
COc1ccc(CN(C)CC(O)COC(c2ccc(OC)cc2)c2ccc(OC)cc2)cc1 (configuration not stated)	-2%	-34%	-16%	.	.	1
COc1nccnc1NS(=O)(=O)c1ccc(NC(=S)NC(=O)c2ccccc2)cc1	-16%	?	?	0%	-5%	-2
O=C(CCN1C(=O)/C(=C/c2ccc(Cl)cc2)SC1=S)Nc1ccc(C(=O)O)cc1	71µM*	?	-16%	.	.	0
CCOCCCNC(=O)C1CCN(S(=O)(=O)c2ccc3nc4c(c(C(=O)O)c3c2)CCCCC4)CC1	36%	3%	-12%	.	.	1
O=C1CN(c2ccccc2F)C(=O)CN1c1ccccc1F	2%	-14%	-3%	13%	.	.
O=C(CSc1ccc(-c2ccccc2)nn1)NC1CCCCC1	13%	-5%	-3%	.	.	-23
O=C(c1ccc([N+](=O)[O-])cc1)N1CCSC1c1ccc(Cl)cc1 (configuration not stated)	16%	-32%	-38%	-6%	-16%	0
COc1ccc(/C=N/NC(=O)c2ccccc2F)cc1CN1CCN(c2ccc(F)cc2)CC1	-18%	-25%	50µM*	3%	-15%	1
CCC(O)c1nc2ccccc2n1CCOc1cc(C)cc(C)c1 (configuration not stated)	15%	-31%	-5%	.	.	.
Cc1c(CCCN)c2ccccc2n1Cc1ccccc1	?	-28%[11.4 µM]	?	?	-9%	0
COc1ccccc1N1CCN(C(=O)CN2C(=O)COc3ccc(S(=O)(=O)N4CCCC4)cc32)CC1	54%	-14%	12%	.	.	.
CCOC(=O)c1c(C)oc2nc(C)nc(NCCCN3CCN(c4ccc(F)cc4)CC3)c12	-11%	?	?	.	.	.
Cc1cc(NC(=O)CN2CCN(c3ccc(O)cc3)CC2)no1	?	89µM*	-11%	?	0%	.
COCC(=O)N/N=C/c1c(C)[nH]n(-c2ccccc2)c1=O	21%	79µM*	22%	-1%	.	-7
CN(C)c1ccc(CN(Cc2ccco2)C(=O)c2ccc(C(C)(C)C)cc2)cc1	?	13µM*	11µM*	.	.	.
O=C1/C(=C2\C(=O)N(Cc3ccc(F)cc3)c3ccccc32)SC(=S)N1CCS(=O)(=O)O	?	10µM*	14µM*	.	.	-29
Cc1nc2[nH]c(=S)[nH]c2c(=O)[nH]1	-9%	20µM*	.	.	.	-21
O=C(COc1cccc2cccnc12)NNC(=O)Nc1ccccc1	31%	-8%	-29%	-23%	-4%[11.4 µM]	0
COc1cccc(/C=C2/NC(=O)N(CC(=O)Nc3ccc(C)cc3)C2=O)c1OCc1cccc(C(=O)O)c1	?	?	25µM*	.	.	-26
O=[N+]([O-])c1cc(S(=O)(=O)N2CCCC2)ccc1N/N=C1/CCCc2ccccc21	?	?	3.5µM*	14%	-24%	2
CCN1CCN(Cc2cccc(Oc3ccc(Cl)cc3)c2)CC1	12%	-31%	79µM*	1%	.	.
CC(NC(=O)Cc1ccc(NC(=O)N2CCSc3ncccc32)cc1)c1ccccc1 (configuration not stated)	36%	-6%	-13%	.	.	.
C=CCn1c(CCSCc2ccc(OC)c(C)c2)n[nH]c1=S	30%	-34%	-38%	-6%	-2%	2
COc1cc(OC)cc(C(=O)c2c(C)c(C#N)c3ccccn23)c1	71%	34%	5%	.	.	-11
C/C(=N/NC(=O)c1cc(O)c(O)c(O)c1)c1ccc([N+](=O)[O-])cc1	?	45µM*	40µM*	-17%	18µM*	?
SMILES	HP1b binding inh	JMJD2A Tudor	BAZ2B inh	JMJD2E inh	L3MBTL1 inh	PI5P4Ka inh
CCOC(=O)/C(=C/c1ccc(OC(=O)c2ccccc2)cc1)C(C)=O	50%	8%	4%	7.9µM*	-6%	-2
CCOc1ccc(NC(=O)/C(C#N)=C/c2ccc(N3CCCC3)c(C)c2)cc1	17%	-9%	2%	-5%	-16%	-8
CC(=O)Nc1ccc([C@H]2[C@H](C)CC[C@H]3C(=O)N4[C@@H](CC[C@@H](C)[C@@H]4c4ccc(NC(C)=O)cc4)C(=O)N32)cc1	.	.	56µM*	1%	1%	.
O=C(Nc1ccc(S(=O)(=O)Nc2nccs2)cc1)/C(=C/c1ccccc1Cl)NC(=O)c1ccccc1	-17%	-36%	-30%	-21%	-16%	-29
COc1ccc(NC(=O)c2ccc(NC(=O)CN3CCN(c4ccccc4OC)CC3)cc2)cc1	.	.	.	.	.	3
Cc1ccc(C)c(S(=O)(=O)c2nnn3c2nc(NC(C)C)c2sccc23)c1	13%	-26%	-15%	.	.	.
COc1ccc2[nH]c(C(=O)O)c(CCN3C(=O)c4ccc(C(=O)O)cc4C3=O)c2c1	25%	-6%	-4%	.	.	-60*
COc1ccccc1NS(=O)(=O)c1cc(NC(=O)C(C)C)ccc1N1CCCCC1	?	?	.	-22%	5%	-4
O=C(COc1ccccc1)Nc1ccc(S(=O)(=O)NCc2ccco2)cc1	-15%	50µM*	?	5%	-11%	?
COc1cc(NC(=O)c2ccc(-c3nc(COc4ccccc4)c(C)o3)cc2)cc(OC)c1	18%	-16%	-24%	.	.	.
CC[n+]1c(/C=C/c2ccc(N(C)C)cc2)ccc2ccccc21	?	?	40µM*	-3%	?	-22
CCCOc1ccc(C(=O)Nc2ccc(NC(=O)c3ccccc3)c(Br)c2)cc1	43%	-8%	-3%	.	.	.
O=C(O)Cn1cc(/C=c2/sc3nc4ccccc4n3c2=O)c2ccccc21	?	56µM*	?	4%	.	?
O=C(Nc1ccc(N2CCOCC2)c(Cl)c1)c1ncn[nH]1	28%	56µM*	18µM*	9%	?	-8
Cc1cc(N2C(=O)C(O)=C(C(=O)c3cc4ccccc4o3)C2c2ccc(Br)cc2)no1 (configuration not stated)	-3%	?	?	.	.	-67*
COc1ccc(Cl)cc1-c1nc(SCC(=O)N(C)C)n[nH]1	28%	-22%	13%	5%	.	-5
CC(C)CC1=NN(C(=O)c2ccncc2)C(O)(C(F)(F)F)C1 (configuration not stated)	10%	40µM*	1%	5%	-9%	-17
Cc1cccc(C)c1NC(=O)CCn1cnc2ccccc2c1=O	37%	-22%	-5%	18%	2%	-14
Cc1cc2cc(CCNC(=O)CCCc3ccccc3)c(=O)[nH]c2cc1C	26%	-3%	-13%	.	.	4
